Test results from PubChem BioAssay (NCATS).
Results filed as inconclusive are left out. A call without a number means that no potency is given here. The source made the active and inactive calls. Calls come from the whole dose curve; as a rule, active = well fitted cell-killing curve with a large enough effect; inconclusive = small, poorly fitted or top-dose-only effect, or effect the other way; inactive = no such curve, though single readings can be large or run the other way. Non-standard residues stand in square brackets, D forms with d. Residues, ends and D or L forms follow the SMILES beside them. *: point of attachment. Sta = CC(C)C[C@H](N)[C@@H](O)CC(=O)O; Isovaleryl = CC(C)CC(=O)*

Test: Quantitative High-Throughput drug screen in 47 multiple myeloma cell lines against the NCATS MIPE library collection: ARD_JJKsccE7 cell viability assay (AID 1918929)
Details: ARD myeloma cell line viability, CellTiter-Glo, 48 h; series mostly up to 45.8 µM
Text: PI: Beverly A. Mock Ph.D.
Laboratory of Cancer Biology and Genetics,
Center for Cancer Research, National Cancer Institute,
National Institute of Health, Bethesda, Maryland
Drug resistance and disease progression are common in multiple myeloma (MM) patients, underscoring the need for new therapeutic combinations. […] We hypothesized that effective combinations would reduce MYC expression and enhance p16 activity. […] These preclinical data identify potentially useful drug combinations for evaluation in drug-resistant MM and reveal potential mechanisms of combined drug sensitivity.
Described herein is the primary MIPE qHTS used to cherrypick compounds. Validated compounds were then further tested for potential synergistic activiy.
[1] Peat TJ, Gaikwad SM, Dubois W, Gyabaah-Kessie N, Zhang S, Gorjifard S, Phyo Z, Andres M, Hughitt VK, Simpson RM, Miller MA, Girvin AT, Taylor A, Williams D, D'Antonio N, Zhang Y, Rajagopalan A, Flietner E, Wilson K, Zhang X, Shinn P, Klumpp-Thomas C, McKnight C, Itkin Z, Chen L, Kazandijian D, Zhang J, Michalowski AM, Simmons JK, Keats J, Thomas CJ, Mock BA. Drug combinations identified by high-throughput screening promote cell cycle transition and upregulate Smad pathways in myeloma. Cancer Lett. 2023 Aug 1;568:216284. doi: 10.1016/j.canlet.2023.216284. Epub 2023 Jun 24. PMID: 37356470; PMCID: PMC10408729.
SEQUENCE No. (e.g., 1, 2, 3, etc.); […] (e.g., Cells, Incubation, Reagent, etc.); VALUE and DESCRIPTION.
1; Cells; 5 uL; white, solid bottom 1536-well Greiner assay plate.
2; Compounds; 23 nL; Kalypsis pin tool (Wako USA) equipped with a 1536-well pin head to transfer to the assay plates.
3; Incubation; 48 hours; 37C incubation.
4; Reagent;5uL; CellTiter Glo (Promega).
5; Detector; 425V; Luminescence; Viewlux PerkinElmer.
NOTES (numbers refer to Sequence numbers above)
1. The cell-based screening methods employed in this study were like those previously published. Briefly, the corresponding myeloma cell lines were screened in 1,536-well plates with 500 cells, 5-uL per well for inhibition of cell viability (assessed by measuring ATP levels with CellTiterGlo).
2. NCATS MIPE 4.0 library of approved and investigational drugs were added using the Kalypsis pin tool. Wells treated with DMSO only for 100% viability and media only wells for 0% viability were used as controls.
3. The assay plates were covered and incubated for 48 hours in a 37C, 5% CO2 incubator with controlled humidity.
4. After 48 hours, CellTilter-GloTM luminescent substrate mix (Promega) reagent was added to the assay plate and plates we incubated for 5 min at room temperature.
5. Signal was measured as median relative luminescence units on a ViewLux (PerkinElmer) multiplate reader.
[1] Heske CM, Davis MI, Baumgart JT, Wilson K, Gormally MV, Chen L, Zhang X, Ceribelli M, Duveau DY, Guha R, Ferrer M, Arnaldez FI, Ji J, Tran HL, Zhang Y, Mendoza A, Helman LJ, Thomas CJ. Matrix Screen Identifies Synergistic Combination of PARP Inhibitors and Nicotinamide Phosphoribosyltransferase (NAMPT) Inhibitors in Ewing Sarcoma. Clin Cancer Res. 2017 Dec 1;23(23):7301-7311. doi: 10.1158/1078-0432.CCR-17-1121. Epub 2017 Sep 12. PMID: 28899971; PMCID: PMC6636827.
Potency is the fitted concentration of half-maximal effect.

Row | SMILES | Potency
1 | C[Se]CCC(N)C(=O)O (stereo not given) | inactive
2 | Cc1nccn1CC1CCc2c(c3ccccc3n2C)C1=O (stereo not given) | inactive
3 | COCCCOc1ccnc(CS(=O)c2nc3ccccc3[nH]2)c1C (stereo not given) | inactive
4 | CN(C)c1ccc2nc3ccc(=[N+](C)C)cc-3sc2c1 | 13.2 µM (active)
5 | O=C(O)CCNC(=O)c1ccc(N=Nc2ccc(O)c(C(=O)O)c2)cc1 | inactive
6 | Cc1nc2n(c(=O)c1CCN1CCC(c3noc4cc(F)ccc34)CC1)CCCC2 | inactive
7 | O=c1ccc2ccc(O)c(O)c2o1 | inactive
8 | CCOC(=O)C1=C(O)C(=O)N(Cc2ccccc2)C1 | inactive
9 | NCCCCNCCCN | inactive
10 | COc1ccccc1N1CCN(CCN(C(=O)C2CCCCC2)c2ccccn2)CC1 | 1.18 µM (active)
11 | COc1cc(OC)c(C(=O)CCCN2CCCC2)c(OC)c1 | inactive
12 | NC(=O)Cc1cccc(C(=O)c2ccccc2)c1N | inactive
13 | Cc1cc(=O)c2c(O)c3c(O)cc(=O)c4c3c3c(cc(O)c1c23)C(C)(C)C=4O | 3.32 µM (active)
14 | CCN(CC)CCOc1ccc(Nc2ncc3cc(-c4c(Cl)cccc4Cl)c(=O)n(C)c3n2)cc1 | 0.166 µM (active)
15 | Cc1cc(O)c2c(c1)C(=O)c1cc(O)cc(O)c1C2=O | inactive
16 | O=C(NOCC1CC1)c1ccc(F)c(F)c1Nc1ccc(I)cc1Cl | 11.8 µM (active)
17 | Cc1cc(=O)oc2cc(O)ccc12 | inactive
18 | O=C(O)c1cccc(-c2noc(-c3ccccc3F)n2)c1 | 14.8 µM (active)
19 | Cc1ncc([N+](=O)[O-])n1CC(C)O (stereo not given) | inactive
20 | CC1(C)NC(=O)N(c2ccc([N+](=O)[O-])c(C(F)(F)F)c2)C1=O | inactive

Row | SMILES | Potency
21 | Cc1c(C(=O)NN2CCCCC2)nn(-c2ccc(Cl)cc2Cl)c1-c1ccc(Cl)cc1 | 16.6 µM (active)
22 | CC(C)CC(=O)N[C@H](C(=O)N[C@H](C(=O)N[C@@H](CC(C)C)[C@@H](O)CC(=O)N[C@@H](C)C(=O)N[C@@H](CC(C)C)[C@@H](O)CC(=O)O)C(C)C)C(C)C (Isovaleryl-VV[Sta]A[Sta]-OH) | inactive
23 | COc1cc2c(cc1OC)C1CC(=O)C(CC(C)C)CN1CC2 (stereo not given) | inactive
24 | O=C(c1ccccc1)c1ccc2n1CCC2C(=O)O (stereo not given) | inactive
25 | CC(C)Oc1ccc2c(=O)c(-c3ccccc3)coc2c1 | inactive
26 | c1ccc2[nH]c(-c3cscn3)nc2c1 | inactive
27 | Cc1cccc(CN2CCN(C(c3ccccc3)c3ccc(Cl)cc3)CC2)c1 (stereo not given) | 26.4 µM (active)
28 | Cc1ccc(Nc2nccc(N(C)c3ccc4c(C)n(C)nc4c3)n2)cc1S(N)(=O)=O | 16.6 µM (active)
29 | CC(=O)NC[C@H]1CN(c2ccc(N3CCOCC3)c(F)c2)C(=O)O1 | inactive
30 | C[C@]12CCC(=O)C=C1CC[C@@H]1[C@H]2[C@@H](O)C[C@@]2(C)[C@H]1CC[C@]2(O)C(=O)CO | 0.0118 µM (active)
31 | O=c1cc(N2CCOCC2)oc2c(-c3ccccc3)cccc12 | inactive
32 | COc1cc2c(N3CCN(C(=O)Nc4ccc(OC(C)C)cc4)CC3)ncnc2cc1OCCCN1CCCCC1 | inactive
33 | Cc1cccc(-c2[nH]ncc2-c2ccc3ncccc3n2)n1 | inactive
34 | COC(=O)C1=C(C)NC(C)=C(C(=O)OCCCN2CCC(c3ccccc3)(c3ccccc3)CC2)C1c1cccc([N+](=O)[O-])c1 (stereo not given) | inactive
35 | Cc1cccc(C)c1OCC(=O)N[C@@H](Cc1ccccc1)[C@@H](O)C[C@H](Cc1ccccc1)NC(=O)[C@H](C(C)C)N1CCCNC1=O | 5.9 µM (active)
36 | CCOC(=O)c1c(C)n(C)c2ccc(O)cc12 | inactive
37 | CC(C)c1ccc2oc3nc(N)c(C(=O)O)cc3c(=O)c2c1 | inactive
38 | CS(=O)(=O)OCCCCOS(C)(=O)=O | inactive
39 | O=C(O)c1cc(=O)c2c(OCC(O)COc3cccc4oc(C(=O)O)cc(=O)c34)cccc2o1 | inactive
40 | CC1(C)CCC(C)(C)c2cc(NC(=O)c3ccc(C(=O)O)cc3)ccc21 | 13.2 µM (active)
